In all, about 5,500 compounds went through this assay and about 2,000 (36%) were called active. About 18% were inconclusive and are not listed. Cut-off read from the data, not from the text of the source: active = normalized growth mostly below about 0.91 (no sharp cut-off); inconclusive = no clear call, values can overlap the other calls; inactive = mostly above about 0.92. This is one part of the list.
Assay: chemical genetic growth profiling, strain panel (AID 1159580);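 note: tested at 20 µM; growth read once vehicle control cultures reached saturation at 30 °C; 1 = growth at the plate median or of vehicle wells; lower values mean less growth of the strain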
Conditions: S. cerevisiae deletion strains, growth OD
[1] = locus YAL040C, strain CLN3, stronger effect = lower value
[2] = locus YCL061C, strain MRC1 (second series), stronger effect = lower value
[3] = locus YDR150W, strain NUM1, stronger effect = lower value
[4] = locus YDR363W, strain ESC2, stronger effect = lower value
[5] = locus YER002W, strain NOP16, stronger effect = lower value
[6] = locus YNL175C, strain NOP13, stronger effect = lower value
[7] = locus YNL197C, strain WHI3, stronger effect = lower value
[8] = locus YNL224C, strain SQS1, stronger effect = lower value
[9] = locus YOR083W, strain WHI5 (second series), stronger effect = lower value

Measured: normalized growth

S=c1[nH]nc(Nc2ccc(I)cc2)s1
active: locus YAR019C, strain CDC15, stronger effect = lower value 0.839 | locus YBL105C, strain PKC1, stronger effect = lower value 0.874 | locus YBR135W, strain CKS1, stronger effect = lower value 0.881 | locus YBR136W, strain MEC1, stronger effect = lower value 0.871 | locus YBR160W, strain CDC28, stronger effect = lower value 0.885 | locus YDL017W, strain CDC7, stronger effect = lower value 0.873 | locus YDL028C, strain MPS1, stronger effect = lower value 0.873 | locus YDL108W, strain KIN28, stronger effect = lower value 0.868 | locus YDR052C, strain DBF4, stronger effect = lower value 0.874 | locus YDR226W, strain ADK1, stronger effect = lower value 0.878 | locus YDR477W, strain SNF1, stronger effect = lower value 0.644 | locus YER123W, strain YCK3, stronger effect = lower value 0.504 | locus YER133W, strain GLC7, stronger effect = lower value 0.607 | locus YFL009W, strain cdc4, stronger effect = lower value 0.845 | locus YFL029C, strain CAK1, stronger effect = lower value 0.814 | locus YFR003C, strain YPI1, stronger effect = lower value 0.869 | locus YFR028C, strain CDC14, stronger effect = lower value 0.871 | locus YGR040W, strain KSS1, stronger effect = lower value 0.658 | locus YGR092W, strain DBF2, stronger effect = lower value 0.326 | locus YHR030C, strain SLT2, stronger effect = lower value 0.279 | locus YHR079C, strain IRE1, stronger effect = lower value 0.362 | locus YIL147C, strain SLN1, stronger effect = lower value 0.866 | locus YJL095W, strain BCK1, stronger effect = lower value 0.396 | locus YJL157C, strain FAR1, stronger effect = lower value 0.699 | locus YJR016C, strain ILV3, stronger effect = lower value 0.85 | locus YJR066W, strain TOR1 (second series), stronger effect = lower value 0.14 | locus YJR066W, strain TOR1, stronger effect = lower value 0.462 | locus YKL193C, strain SDS22, stronger effect = lower value 0.849 | locus YKL203C, strain TOR2, stronger effect = lower value 0.648 | locus YLR113W, strain HOG1, stronger effect = lower value 0.51 | locus YLR403W, strain SFP1, stronger effect = lower value 0.566 | locus YML070W, strain DAK1, stronger effect = lower value 0.676 | locus YMR001C, strain CDC5, stronger effect = lower value 0.85 | locus YMR205C, strain PFK2 (second series), stronger effect = lower value 0.743 | locus YMR277W, strain FCP1, stronger effect = lower value 0.863 | locus YNL006W, strain LST8, stronger effect = lower value 0.87 | locus YNL020C, strain ARK1, stronger effect = lower value 0.71 | locus YNL161W, strain CBK1, stronger effect = lower value 0.87 | locus YNL183C, strain NPR1, stronger effect = lower value 0.516 | locus YNL207W, strain RIO2, stronger effect = lower value 0.818 | locus YNL222W, strain SSU72, stronger effect = lower value 0.864 | locus YOL078W, strain AVO1, stronger effect = lower value 0.847 | locus YOL136C, strain PFK27, stronger effect = lower value 0.651 | locus YOR119C, strain RIO1, stronger effect = lower value 0.61 | locus YOR231W, strain MKK1, stronger effect = lower value 0.447 | locus YOR329C, strain SCD5, stronger effect = lower value 0.847 | locus YPL031C, strain PHO85, stronger effect = lower value 0.495 | locus YPL153C, strain RAD53, stronger effect = lower value 0.512 | locus YPL204W, strain HRR25, stronger effect = lower value 0.486 | locus YPL209C, strain IPL1, stronger effect = lower value 0.85 | locus YPL256C, strain CLN2, stronger effect = lower value 0.438 | locus YPR025C, strain CCL1, stronger effect = lower value 0.863 | strain TSCII, stronger effect = lower value 0.838
inactive: locus YDL101C, strain DUN1, stronger effect = lower value 0.917 | locus YDL132W, strain cdc53, stronger effect = lower value 0.904 | locus YDL214C, strain PRR2, stronger effect = lower value 0.722 | locus YDR054C, strain cdc34, stronger effect = lower value 0.912 | locus YFR019W, strain FAB1, stronger effect = lower value 0.813 | locus YGR052W, strain FMP48, stronger effect = lower value 0.744 | locus YHR082C, strain KSP1, stronger effect = lower value 0.653 | locus YHR205W, strain SCH9, stronger effect = lower value 0.821 | locus YJL128C, strain PBS2, stronger effect = lower value 0.882 | locus YKL048C, strain ELM1, stronger effect = lower value 0.857 | locus YKL067W, strain YNK1, stronger effect = lower value 0.746 | locus YKL101W, strain HSL1, stronger effect = lower value 0.77 | locus YLR133W, strain CKI1, stronger effect = lower value 0.745 | locus YNL307C, strain MCK1 (second series), stronger effect = lower value 0.701 | locus YOR061W, strain CKA2, stronger effect = lower value 0.755 | locus YPR106W, strain ISR1, stronger effect = lower value 0.894 | locus YPR111W, strain DBF20, stronger effect = lower value 0.911 | strain NNK1, stronger effect = lower value 0.893

Oc1cc2c(cc1O)CN(C(=S)NCCc1ccc(Cl)cc1)CCC2
active: locus YAL013W, strain DEP1, stronger effect = lower value 0.609 | [2] 0.683 | [3] 0.656 | locus YGR229C, strain SMI1, stronger effect = lower value 0.128 | locus YJR075W, strain HOC1, stronger effect = lower value 0.718
inactive: [1] 1.09 | [4] 0.879 | [5] 1 | locus YGR078C, strain PAC10, stronger effect = lower value 0.995 | locus YMR263W, strain SAP30, stronger effect = lower value 0.994 | locus YNL128W, strain TEP1, stronger effect = lower value 0.975 | [6] 1 | [7] 0.98 | [8] 0.997 | locus YNL322C, strain KRE1, stronger effect = lower value 0.992 | [9] 0.897

O=C(O)C1CCNCC1
inactive: [1] 1 | [2] 0.998 | [3] 1 | [4] 0.964 | [5] 0.995 | locus YNL153C, strain GIM3, stronger effect = lower value 1.01 | [6] 0.992 | [7] 0.992 | [8] 0.997 | [9] 1.01 | locus YPL055C, strain LGE1, stronger effect = lower value 1.01

From PubChem BioAssay AID1159580 (chemical genetic matrix, 2015)
